# Screens: PubChem BioAssay, Johns Hopkins Ion Channel Center
# Shown are actives, neighbours in structure and some others; about 1.6% of the full set was active somewhere.
# KCNQ2 inh = blocks the rat KCNQ2 potassium channel | O88943 | CHO-K1 KCNQ2, FluxOR thallium flux, 20 min; hits give low values | B-score at 10 µM | actives 1.1% (n = 310,000);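 active = fluorescence ratio B-score at most minus 3 library SDs, with starting brightness B-score within 2 library SDs, cut at about -5.5 in these data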
# KCNQ2 enhance = potentiators of rat KCNQ2 potassium channel. CHO-K1 KCNQ2, FluxOR thallium flux fluorescence; hits give high values. B-score at 10 µM. actives 0.54% (n = 310,000). AID 2239;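 active = fluorescence ratio B-score at least 3 SD of library B-scores, with initial fluorescence B-score within 3 of them, cut at about 5.3 in these data; same plate scores as AID 2156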;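 note: B-score of peak minus minimum over baseline fluorescence ratio after K+ and Tl+ stimulus; positive B-score means potentiation of KCNQ2 with more thallium influx and brighter signal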
# Kir21 confirm = confirmation of mouse Kir2.1 potassium channel inhibitors | shares compounds with KCNQ2 enhance | Kir2.1-expressing cells, FluxOR thallium flux fluorescence; hits give low values | Tl flux remaining, % of negative control (hits give low values), % at 10 µM | actives 41% (n = 2,300) | AID 2032;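 active = Primary-screen hit whose thallium flux fell at least 3 control SD below untreated wells in both duplicates, with normal baseline fluorescence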
# HEK293 Tl flux = parental HEK293 activity in Kir2.1 inhibitor counter-screen. shares compounds with KCNQ2 enhance. parental HEK293 cells, FluxOR thallium flux fluorescence; 0% = unstimulated blank wells. FluxOR signal as % of negative control (100 = no effect), % at 10 µM. actives 19% (n = 2,300);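 active = dye signal at least 3 control SD above or below untreated wells in both duplicates, raw fluorescence within 3, either direction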;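 note: percent is based on the flux ratio of peak minus minimum fluorescence over baseline F0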
# CHO-K1 ctr = alters thallium flux in parental CHO-K1 cells, KCNQ2 counter-screen | shares compounds with KCNQ2 enhance | FluxOR thallium flux fluorescence; zero = vehicle mean+3SD, 100% = vehicle-minus-blank window | actives 43% (n = 1,200) | activity increase over 3SD of controls, % at 10 µM;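 active = signal rise of at least 3 SD above the untreated control mean, in both duplicate wells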;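 note: counter screen of KCNQ2 potentiator hits so any rise reflects channel-independent effects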
# KCNQ1 pot spec = tests whether KCNQ2 potentiators also act on human KCNQ1; shares compounds with KCNQ2 enhance; CHO KCNQ1 stable, FluxOR thallium flux fluorescence; beyond 3SD, as % of vehicle-control signal; activation over 3SD threshold, % at 10 µM; actives 28% (n = 1,200);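 active = fluorescence ratio rise of at least 3 SD of vehicle wells above their mean, in both replicate wells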
# Target sequence (P51787 whole entry, looked up): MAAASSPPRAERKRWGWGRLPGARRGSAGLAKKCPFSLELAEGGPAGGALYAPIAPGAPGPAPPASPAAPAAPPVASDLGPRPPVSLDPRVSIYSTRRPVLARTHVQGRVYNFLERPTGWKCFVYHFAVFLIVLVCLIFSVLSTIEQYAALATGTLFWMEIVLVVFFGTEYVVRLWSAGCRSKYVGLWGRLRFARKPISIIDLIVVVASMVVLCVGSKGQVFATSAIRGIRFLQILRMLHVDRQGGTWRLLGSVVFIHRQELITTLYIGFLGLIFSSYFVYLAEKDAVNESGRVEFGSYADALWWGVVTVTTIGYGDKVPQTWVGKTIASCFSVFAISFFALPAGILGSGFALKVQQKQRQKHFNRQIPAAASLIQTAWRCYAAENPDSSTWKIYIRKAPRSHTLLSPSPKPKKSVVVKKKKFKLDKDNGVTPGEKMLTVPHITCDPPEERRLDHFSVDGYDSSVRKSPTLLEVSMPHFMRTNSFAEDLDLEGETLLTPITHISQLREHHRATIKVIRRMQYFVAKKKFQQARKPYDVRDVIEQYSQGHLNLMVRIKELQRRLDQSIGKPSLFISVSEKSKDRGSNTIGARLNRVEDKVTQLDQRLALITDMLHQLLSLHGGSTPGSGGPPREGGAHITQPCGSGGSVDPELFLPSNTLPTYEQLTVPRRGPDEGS
# KCNQ2 pot confirm = confirmation of rat KCNQ2 potassium channel potentiators | potentiation, less the hit threshold, % at 10 µM | CHO-KCNQ2 cells, FluxOR thallium flux fluorescence | shares compounds with KCNQ2 enhance | actives 68% (n = 1,200);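 active = fluorescence ratio rising 3 SD or more over the vehicle control mean in both replicates, plus primary screen hit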;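 note: peak minus minimum thallium fluorescence divided by baseline after K/Tl stimulus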
# Kir2-1 sel = tests whether KCNQ2 potentiators also affect mouse Kir2.1 | actives 2% (n = 1,200) | shares compounds with KCNQ2 enhance | activity over 3SD threshold, % at 10 µM | HEK293 Kir2.1, FluxOR thallium flux fluorescence;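 active = fluorescence ratio rise of at least 3 SD above the vehicle-control mean, seen in both replicates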
# KCNQ2 W236L pot = rat KCNQ2 W236L mutant potentiation by KCNQ2 potentiators | shares compounds with KCNQ2 enhance | CHO KCNQ2-W236L, automated patch clamp current | current increase over 3SD of negative controls (%), hits give high values, % at 25 µM | actives 10% (n = 940);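 active = current increase at least 3 SD of the untreated controls above them in both duplicate recordings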
# Numbers stand for hits; 0 = inactive; - = not tested or not shown.
SMILES,KCNQ2 inh,KCNQ2 enhance,Kir21 confirm,HEK293 Tl flux,CHO-K1 ctr,KCNQ1 pot spec,KCNQ2 pot confirm,Kir2-1 sel,others
Cc1ccc(CNC(=S)NC2CCCCC2)cc1,0,6.4,0,0,0,0,7.2,0,KCNQ2 W236L pot=0
Cc1ccc(N2CC(C(=O)N3CCC(C(=O)NC(C)(C)C)CC3)CC2=O)cc1 (centres undefined),0,0,-,-,-,-,-,-,
CCCc1cc(=O)[nH]c(Nc2ccc(Cl)cc2)n1,0,-,-,-,-,-,-,-,
c1ccc(CSc2nnnn2-c2cccc3ccccc23)nc1,0,-,66%,0,-,-,-,-,
CCCn1c2ccccc2c2cnn(CC(=O)N(CC)CC)c(=O)c21,0,-,-,-,-,-,-,-,
Cn1c(=O)c(C(=O)Nc2ccccc2S(N)(=O)=O)c(O)c2ccccc21,0,5.95,0,0,0,0,0,0,
CCOC(=O)C1=NN(C(=O)c2ccc(C)cc2)C(O)(c2ccc(Cl)cc2)C1 (centres undefined),0,25,0,380%,0.0,0,57,0,KCNQ2 W236L pot=0
CC(C)(C)C(=O)Nc1c2c(nn1-c1ccc(F)cc1)CSC2,0,0,-,-,-,-,-,-,
COc1ccc(-c2nnc(SCc3ccc(C(=O)O)cc3)n2C)cc1OC,0,0,-,-,-,-,-,-,
O=C(CSc1cccc2cccc(Cl)c12)NCc1cccs1,0,-,-,-,-,-,-,-,
CCCc1nnc(NC(=O)c2nc(S(=O)(=O)Cc3cccc(C)c3)ncc2Cl)s1,0,15,-,-,0,0,99,0,KCNQ2 W236L pot=34%
C#CCNC(=O)C1=C[C@@H](C2CC2)C[C@@H](OCc2ccc(CO)cc2)O1,0,0,51.0%,0,-,-,-,-,
CC1(C)CC(n2c(NCCO)nc3c(c2=O)C2(CCCC2)Cc2ccccc2-3)CCO1 (centres undefined),0,-,-,-,-,-,-,-,
Cc1ccccc1N1Cc2ccccc2C1,0,-,-,-,-,-,-,-,
CCCNC(=O)CN1CCN(c2cc3ccccc3c(Cl)n2)CC1,0,0,-,-,-,-,-,-,
Cc1cc(C)c2ccc(N)nc2c1O,0,12,0,0,0,0,12,0,KCNQ2 W236L pot=0
CCC(C)NC(=O)C1CCN(S(=O)(=O)c2ccc(Br)s2)CC1 (centres undefined),0,0,-,-,-,-,-,-,
CCCCn1c(SCC(N)=O)nc2c(sc3ccccc32)c1=O,0,0,-,-,-,-,-,-,
CC1CCCCN1C(=O)CN1C(=O)c2ccccc2S1(=O)=O (centres undefined),0,0,-,-,-,-,-,-,
CCOc1ccc(C(C)NC(=S)NCc2ccc(F)cc2)cc1 (centres undefined),0,0,-,-,-,-,-,-,
CC(=O)Nc1cccc(NC(=O)CSc2nc(=O)n(CCN3CCOCC3)c3c2CCC3)c1,0,0,-,-,-,-,-,-,
COc1cc2ccccc2cc1C(=O)Nc1ccc(Cl)cn1,0,-,-,-,-,-,-,-,
COc1ccc2ccccc2c1CNC(C)CCc1ccccc1 (centres undefined),0,-,40.5%,0,-,-,-,-,
Cc1cccc(OCC(=O)NCC(=O)N/N=C/c2cc(Br)cc(Br)c2O)c1,0,10.4,0,0,6.9,0.7,0,0,
COc1ccc(/C=C/C(=O)CC(O)(c2ccccc2)C(F)(F)F)cc1 (centres undefined),0,-,-,-,-,-,-,-,
SMILES,KCNQ2 inh,KCNQ2 enhance,Kir21 confirm,HEK293 Tl flux,CHO-K1 ctr,KCNQ1 pot spec,KCNQ2 pot confirm,Kir2-1 sel,others
Cc1ccc(Nc2nc(=O)c3cccnc3s2)c(Br)c1,0,-,-,-,-,-,-,-,
Cc1ccc(C(=O)C(OC(=O)CN2C(=O)c3ccccc3C2=O)c2ccccc2)cc1C (centres undefined),0,7.5,0,0,0,0,0,0,KCNQ2 W236L pot=0
c1ccc(CCN=C2CCCc3c2[nH]c2ccccc32)cc1,0,-,20%,70%,-,-,-,-,
CCN(Cc1ccccc1)C(=S)NC(=O)c1ccccc1Br,0,8.6,0,418%,0,52,46,0,KCNQ2 W236L pot=0
COc1ccc(NC(=O)/C(Cl)=C(/Cl)S(=O)Cc2ccccc2)cn1 (centres undefined),0,12.3,0,63.5%,0.3,0,11.6,0,KCNQ2 W236L pot=3.2%
Cc1cc(Cl)c(S(=O)(=O)N2CCSCC2)cc1OCC(=O)NC1CCCCC1,0,32.3,0,126.0%,6.8,0,121.7,0,KCNQ2 W236L pot=0
CN(C(=O)COC(=O)c1sc2ccccc2c1Cl)C1CCCCC1,0,-,-,-,-,-,-,-,
Cc1ccc(NC(=O)C(=O)NNC(=O)c2cccs2)cc1,0,10,0,341%,0,0,35,0,KCNQ2 W236L pot=0
Cc1ccc(NC(=O)/C=C\C(=O)O)c([N+](=O)[O-])c1,0,-,-,-,-,-,-,-,
O=C1C(Cc2c[nH]c3ccccc23)NC(=S)N1Cc1ccccc1 (centres undefined),0,-,48%,0,-,-,-,-,
CC1Oc2ccccc2C=C1/C=N\NC(=O)c1cccnc1 (centres undefined),0,-,-,-,-,-,-,-,
Cc1ccccc1NC(=O)CC(O)(C(F)(F)F)C(F)(F)F,0,0,-,-,-,-,-,-,
CC(C)c1ccc(NC(=O)C2CC2c2ccccc2)cc1 (centres undefined),0,17.4,0,0,19.6,0,28.1,0,KCNQ2 W236L pot=0
C=CCc1cc(OC)ccc1OCCOCCN1CCc2ccccc2C1,0,-,18%,0,-,-,-,-,
CC1=C(C(=O)OCCC(C)C)C(c2ccc3c(c2)OCO3)NC(=O)N1 (centres undefined),0,0,-,-,-,-,-,-,
Cc1ccc(CNc2ncc(-c3ccc4c(c3)OCO4)n2C)cc1,-6,0,22%,0,-,-,-,-,
CCN(CC)S(=O)(=O)c1cccc(-c2nnc(SC(C)C#N)n2Cc2ccccc2)c1 (centres undefined),0,-,-,-,-,-,-,-,
COc1ccc(CCC(=O)NCCS(=O)(=O)N2CCN(c3ccc(F)cc3)CC2)cc1,0,0,-,-,-,-,-,-,
O=C(NCCc1ccc(F)cc1)N[C@@H](Cc1ccccc1)C(=O)O,0,0,-,-,-,-,-,-,
COc1ccc(NC(=O)Cc2ccc(Cl)c(Cl)c2)cn1,0,-,-,-,-,-,-,-,
CCCc1nc2sc3c(c2c(=O)n1N)CCC3,0,-,-,-,-,-,-,-,
S=c1[nH]c2cc(-c3ccccc3)ccc2o1,0,17.9,0,499.5%,0,0,99.8,3.9,KCNQ2 W236L pot=0
COc1ccc(NC(=O)CSc2nc3ccccc3c(=O)n2CCCN2CCC(C)CC2)c(OC)c1,0,-,-,-,-,-,-,-,
CCOc1cc(/C=N/O)ccc1OS(=O)(=O)c1ccc(C)cc1,0,0,48%,0,-,-,-,-,
O=C(CCc1c[nH]c2ccccc12)NCCc1ccc(O)cc1,0,-,-,-,-,-,-,-,
CCOc1ccccc1CN1CCN(CC2=Cc3cc(OC)ccc3OC2)CC1CCO (centres undefined),0,0,-,-,-,-,-,-,
Cn1c(-c2ccc3c(c2)OCO3)cnc1NCc1ccc(Cl)cc1,0,-,21%,0,-,-,-,-,
COc1ccc(C(CNC(=O)c2ccc(NS(=O)(=O)c3ccc4c(c3)OCCO4)cc2)N(C)C)cc1 (centres undefined),0,0,-,-,-,-,-,-,
